PubChem BioAssay (NCI)
This is part of a sample that, as a whole, favours compounds with a hit. Of some 83,000 tested, about 20% had one in any assay.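 Values shown are percent growth following 48 h exposure of cells in 96-well plates to a single concentration of compound; below 10 was considered active.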 Active and inactive are the calls of the source.

System: MDA-MB-468 breast
Test: NCI-60 one-dose screen, 48 h (100 = growth as untreated, 0 = no growth, -100 = all killed)
Details: 10 µM unless noted

Compound | growth
C=CCn1c(SCC(=O)NCc2cc(C)c(O)c(C)c2)nc2ccc(Cl)cc2c1=O | 91.1% (inactive)
NC(=O)NCC1CCCCC1 | 98% (inactive)
COc1cc(/C=N/N(C)C)ccc1O | 95.8% (inactive)
ICCC(c1ccccc1)(c1ccccc1)c1ccccc1 | 22.6% (inactive)
C/C(=C(/c1ccc(Cl)cc1)c1ccc(OCCN2CCCC2)cc1)c1ccccc1 | 62.4% (inactive)
O=C1C[C@@H](c2ccccc2)Oc2c(Cc3ccccc3O)c(O)c(Cc3cc(Cc4cc(Cc5ccccc5O)ccc4O)ccc3O)c(O)c21 | 101% (inactive)
[O-]/[N+](=C\c1ccccc1)CC1(O)CCCCC1 | 108% (inactive)
c1ccc(-c2n(Cc3ccc4ccccc4n3)c3ccccc3[n+]2Cc2ccc3ccccc3n2)cc1 | -34.3% (active)
NC(N)=Nc1cc2ccccc2c2ccccc12 | 54.4% (inactive)
NS(=O)(=O)c1ccc(N2CC(c3nc4ccccc4[nH]3)CC2=O)cc1 (stereo not given) | 113% (inactive)
O=C(c1nc2ccccc2[nH]1)C1C(c2ccc([N+](=O)[O-])cc2)C2CC3CCCCC3N2[C@@]12C(=O)Nc1cc(Cl)ccc12 (stereo not given in full) | -1.98% (active)
Cc1cc(Nc2ccc(C)c(Cl)c2)n2nc(C(F)(F)F)nc2n1 | 36.5% (inactive)
Cn1ccnc1C(=O)/C=C/c1ccc(C(=O)Nc2ccccc2O)cc1 | -3.85% (active)
C#CCn1c(C)cc(C)c(C#N)c1=O | 132% (inactive)
N#Cc1c(-c2ccc(Cl)cc2)csc1NC(=O)Nc1cccc(C(F)(F)F)c1 | 7.03% (active)
